Experimental data from the OligoGym collection.
Also: reference of the scale not given here.

These sequences were tested against PML (assay: pooled miR-30 sensor sort-seq; sequence = guide strand). Conditions: shRNA.
Work on TTCATTGTCAATCTTGAGGTCA yielded a sensor-assay potency score (higher = more potent) of 0.253. TCCATCTTGATGACCTTCCTGG gave a sensor-assay potency score (higher = more potent) of -0.889. In the case of TTGTATTGGAGACATCCTCTCC, the sensor-assay potency score (higher = more potent) is reported as -0.965. TCGTGCTTGAGGAACCACTGGT was tested, and the sensor-assay potency score (higher = more potent) was 0.0745. TTGTATTGGAGACATCCAGGTC showed a sensor-assay potency score (higher = more potent) of -0.853. TTTCTCGCCAGGTAGGTCTGGG gave a sensor-assay potency score (higher = more potent) of 0.0297. In the case of TTCGGCATCTGAGTCTTCCGAG, the sensor-assay potency score (higher = more potent) is reported as 0.322. TATCTTTCTACATGGATGGAGT showed a sensor-assay potency score (higher = more potent) of -0.448. In the case of TTCTTGAGTTTGAAGCTGCTGG, the sensor-assay potency score (higher = more potent) is reported as -0.233. Sequence AAGTCTGAGAGTCACCTGCTGT has a sensor-assay potency score (higher = more potent) of -0.995. In the case of TATTGGAGACATCCTCTCCATA, the sensor-assay potency score (higher = more potent) is reported as -1.32.

These sequences were tested against PNPLA3 in the same assay as above. Conditions: shRNA.
TAGCAAGTTGCAAATCTTGCTC showed a sensor-assay potency score (higher = more potent) of -0.46. Work on ATTACATAAGACATTATCCTAA yielded a sensor-assay potency score (higher = more potent) of -0.605. With TTTGCAGAGACCCTGTCGGAGG the sensor-assay potency score (higher = more potent) was -0.649. TCTGCTTTGGTCTCTGCTGGAC showed a sensor-assay potency score (higher = more potent) of -0.599. Sequence TAAGACATTATCCTAATGGGTA has a sensor-assay potency score (higher = more potent) of -0.331. In the case of TATCGCACGCCTCTGAAGGAAG, the sensor-assay potency score (higher = more potent) is reported as -1.42. With TTGCTTAAGTTGAAGGATGGAT the sensor-assay potency score (higher = more potent) was -0.584. TTACATAAGACATTATCCTAAT was tested, and the sensor-assay potency score (higher = more potent) was -0.725. TAGAAGGGGATGAAGCAGGAAC showed a sensor-assay potency score (higher = more potent) of -0.79. Work on TAGCAGCTCATCTCCCTCCAGC yielded a sensor-assay potency score (higher = more potent) of -1.05. TCTTGCTCATGTATCCACCTTT showed a sensor-assay potency score (higher = more potent) of -0.0736. With TTCGTGGACTTGACTTTAGGGC the sensor-assay potency score (higher = more potent) was -0.495.

What follows are sequences tested against POLG in the same assay as above. Conditions: shRNA.
With TTGTCCTGTAGTCCACACCGAT the sensor-assay potency score (higher = more potent) was -1.34. Work on TTCCTCATCATAGTCGGGGTGC yielded a sensor-assay potency score (higher = more potent) of 0.36. For TTGTAGGCAAACATGCACCTGG, the sensor-assay potency score (higher = more potent) was 0.0528. For ATTACAGCTATTACCATCCTTG, the sensor-assay potency score (higher = more potent) was -0.0536. Sequence TTGGCTGCTATCCACAGACTGC has a sensor-assay potency score (higher = more potent) of -1.02. TAATCCAGTTCTTCTACCGTTT gave a sensor-assay potency score (higher = more potent) of -0.468. TATGGCACTATTGTCAGTGAGC showed a sensor-assay potency score (higher = more potent) of -0.848. TTGAACATTTCTGACTCTGTGC was tested, and the sensor-assay potency score (higher = more potent) was 0.0886. In the case of TATTGAACATTTCTGACTCTGT, the sensor-assay potency score (higher = more potent) is reported as 0.187. For TTAAACTGCATTAGTAAGCGCT, the sensor-assay potency score (higher = more potent) was -0.404. Work on TTATTGAACATTTCTGACTCTG yielded a sensor-assay potency score (higher = more potent) of 0.362. For TTTAGGTGTGACCCGCATCTGC, the sensor-assay potency score (higher = more potent) was -1.03.

What follows are sequences tested against POLH in the same assay as above. Conditions: shRNA.
ATAACTTCTTAGCATCATCTGC was tested, and the sensor-assay potency score (higher = more potent) was -0.998. TTGCTTTAGAGGATTCTTCTAG showed a sensor-assay potency score (higher = more potent) of -0.177. In the case of TAGCTTTTGTAGTCTCTCTTGT, the sensor-assay potency score (higher = more potent) is reported as -0.253. With TAGAAGCAGACTTTTCTGCTTA the sensor-assay potency score (higher = more potent) was 0.259. For TTGTACTGTACAACTGCACAAG, the sensor-assay potency score (higher = more potent) was -0.852.
